# RE007 growth inh = qHTS Assay for Inhibitors of the HIV-1 protein Vpr; S. pombe RE007 Vpr strain, BacTiter-Glo ATP luminescence, 24 h; Potency, µM (titrated, usually from 92.2 µM), inactives show at the highest dose activity change, negative = less growth, hits mostly inhibitors; 0.21% of 360,000 active; active means well fitted falling curve with a large enough effect; inconclusive means small, poorly fitted or top-dose-only effect; inactive means no such curve, though single readings can be large or run the other way; further: potency means the concentration at half of the fitted maximal effect; on the % scale 0 is the no-effect control and ±100 the full control effect; nearly all actives have a fitted effect of over 50% in size
#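 Fission yeast RE007 carrying one integrated HIV-1 vpr copy, seeded at OD 0.01 in PMG+AL medium with 23 nL pinned compound. Grown 24 h at 30 degrees; viability read by BacTiter-Glo luminescence after 5 min.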
# Shiga toxin inh = A qHTS for Small Molecule Inhibitors of Shiga Toxin; 9.2% of 290,000 active; inhibition, % at 38.7 µM; Vero cells, Shiga toxin protein synthesis inhibition reporter; in the data active means inhibition mostly above about 28%, no sharp cut-off; inactive means mostly below about 43%; further: 0% is about no effect
# LmPK inhibitor = qHTS Assay for Inhibitors of Leishmania Mexicana Pyruvate Kinase (LmPK) | Potency, µM (titrated, usually from 57.5 µM), for inactives: at the highest dose activity change, negative = inhibition, actives largely listed as inhibitors | 0.37% of 290,000 active | AID 1721, 2009 | Q27686 | purified LmPK, Kinase-Glo ATP luminescence, 1 h; further: potency means the concentration at half of the fitted maximal effect; on the % scale 0 is the no-effect control and ±100 the full control effect
#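 Kinase-Glo luminescence read after 1 h RT reaction of 0.1 nM LmPK with 0.5 mM PEP and 0.1 mM ADP. Activity scaled between uninhibited and enzyme-free controls.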
# Tb PYK inh = qHTS of Trypanosoma Brucei Inhibitors; pyruvate kinase (Trypanosoma brucei), Q57TT1; TbPYK enzyme, Kinase-Glo Plus ATP luminescence, 45 min; Potency, µM (titrated, usually from 76.8 µM), inactives show at the top dose activity, negative = inhibition, hits mostly inhibitors; 0.12% of 410,000 active; further: potency means the concentration at half of the fitted maximal effect; on the % scale 0 is the no-effect control and ±100 the full control effect; nearly all actives have a fitted effect of over 50% in size
#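 Screened from lowest to highest concentration, compounds were pinned into TbPYK/substrate mixtures, and ADP (130 uM final) was added. Plates sat at room temperature for 45 min prior to Kinase-Glo Plus detection by luminescence.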
# Cycloheximide cs = Cycloheximide Counterscreen for Small Molecule Inhibitors of Shiga Toxin; max response, %; 12% of 300,000 active; cell reporter, cycloheximide protein synthesis inhibition counterscreen; AID 2314, 2010; in the data active means max response mostly above about 13%, no sharp cut-off; inactive means mostly below about 14%; further: read at 38.3 µM for the half of the compounds with a filed dose; 0% is about no effect
# Giardia FBPA inh = qHTS Assay for Inhibitors of Fructose-1,6-bisphosphate Aldolase from Giardia Lamblia | A8B2U2 | purified Giardia FBPA | Potency, µM (top dose mostly 59.6 µM), for inactives: top-dose activity, negative = inhibition, hits mostly inhibitors | 0.71% of 290,000 active | AID 2451, 2010; further: potency means the concentration at half of the fitted maximal effect; on the % scale 0 is the no-effect control and ±100 the full control effect; nearly all actives have a fitted effect of over 55% in size
# Target sequence (A8B2U2 whole entry, looked up): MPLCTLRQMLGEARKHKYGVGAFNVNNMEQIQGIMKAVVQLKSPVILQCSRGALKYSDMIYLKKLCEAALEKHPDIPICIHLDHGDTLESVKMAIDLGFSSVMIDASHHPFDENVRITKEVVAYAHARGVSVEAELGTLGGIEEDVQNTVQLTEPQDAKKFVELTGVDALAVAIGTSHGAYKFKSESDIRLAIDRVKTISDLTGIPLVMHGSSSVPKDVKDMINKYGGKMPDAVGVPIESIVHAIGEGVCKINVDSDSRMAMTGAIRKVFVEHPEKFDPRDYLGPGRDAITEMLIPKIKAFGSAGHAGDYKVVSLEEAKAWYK
#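 Giardia FBPA (40 nM reagent) was preincubated 10 min at RT with compound (up to 57.5 uM final), then substrate plus GAPDH/TPI/NAD/arsenate coupling system with diaphorase/resazurin was added; resorufin fluorescence (525/598 nm) was read after 20 min.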
# * marks the source's active call; other numbers are inactive results; u = inconclusive; x = not tested or not shown; + = active, no number. Many of the other results were omitted from the sample, so hits are more common in it than they were. Unless noted, the call rests on the fitted dose curve; in most records, active means well fitted curve in the direction sought with a large enough effect; inconclusive means small, poorly fitted or top-dose-only effect, or another doubt; inactive means no such curve, though single readings can be large; an effect the other way counts as inactive or inconclusive.
SMILES,RE007 growth inh,Shiga toxin inh,LmPK inhibitor,Tb PYK inh,Cycloheximide cs,Giardia FBPA inh
CSc1nnc(-c2cccc(NC(=S)NN)c2)o1,4%,-1,1%,-1%,6,-10%
CC(=O)c1ccc(N2CCCC2)c(F)c1,x,81*,-1%,x,17*,5%
CCN1CCN(c2ccc(S(=O)(=O)N3CCOCC3)cc2NC(=O)C(C)Oc2ccc(Cl)cc2)CC1 (stereo not given),29%,x,x,-1%,x,x
CC#CC(=O)N1CCC(CO)(CCc2ccccc2)CC1,-1%,63,7%,2%,18*,2%
COc1ccc(/C(C#N)=C/c2cccnc2)cc1,x,71*,-6%,x,45*,1%
CCCCCCc1ccc(N2C[C@H](CCCCC)[C@@H](CC(=O)NCc3ccccc3)C2=O)cc1,22%,-1,6%,-2%,1,-10%
COc1ccc(CCNC(=O)c2ccc3ccccc3n2)cc1,-21%,69*,1%,-3%,52*,-16%
COc1ccc(-n2ccnc2SCC(=O)c2c(N)n(C3CC3)c(=O)[nH]c2=O)cc1,5%,x,x,-11%,x,x
COc1ccc(CNC(=O)Cc2cccs2)cc1,3%,61*,-2%,11%,43*,2%
COc1ccc(CCNC(=O)CC2(CC3=NS(=O)(=O)c4ccccc4N3)CCCC2)cc1OC,1%,9,-4%,4%,6,x
NNC(=O)CP(=O)(c1ccccc1)c1ccccc1,0%,x,x,0%,x,x
OCC#CCSc1nnc(-c2ccc(Br)cc2)o1,u,22,-2%,-1%,33*,-11%
C/C(=N/NC(=O)Cc1cccc2ccccc12)c1cccs1,-4%,-13,4%,0%,2,-3%
CN(C)/C=C/C(=O)c1ccc(Cl)s1,3%,35,-4%,0%,16*,7%
c1ccc2cc(C3N4CCCN34)ccc2c1 (stereo not given),-12%,24,17%,-2%,24*,-1%
CC[C@H](C)[C@H](NC(=O)[C@H](Cc1ccc(O)cc1)NC(=O)[C@@H]1CCCN1C(=O)[C@H](CCCN=C(N)N)NC(=O)[C@H](CCCN=C(N)N)NC(=O)[C@@H]1CCCN1C(=O)[C@H](CCCCN)NC(=O)[C@H](CC(N)=O)NC(=O)[C@H](CCC(N)=O)NC(=O)[C@H](Cc1ccc(O)cc1)NC(=O)[C@H](CC(C)C)NC(=O)[C@@H]1CCC(=O)N1)C(=O)N[C@@H](CC(C)C)C(=O)O,x,-6,x,x,-7,0%
O=C(Nc1nnc(S(=O)(=O)N2CCOCC2)s1)c1ccccc1Cl,-3%,-1,-1%,-2%,-3,u
COC(=O)c1ccc(CSc2nc3ccc(C)cc3[nH]2)o1,0%,37*,1%,-16%,27*,-13%
CCOc1cccc(/C=C(/C#N)c2nc3ccccc3[nH]2)c1OCC(=O)O,8%,x,3%,-9%,22*,-12%
O=C(Nc1ccc(S(=O)(=O)N2CCCCCC2)cc1)c1ccco1,3%,40*,-1%,-1%,23*,6%
O=C(CNc1ccccc1)N/N=C/c1ccc2c(c1)OCO2,18%,29*,4%,-13%,20*,4%
CCn1c(N2CCN(C(=O)c3ccco3)CC2)nc2ccccc21,-3%,1,0%,-3%,2,-6%
C#C[C@@]1(O)CCC2C3CCC4=CC(=O)CCC4C3CC[C@@]21CC (stereo not given in full),x,x,x,x,x,-6%
CCCc1cc(-c2nc(-c3ccc(Br)cc3)cs2)ccn1,-22%,4,0%,-8%,22*,-4%
Cc1ccc(OCc2cnc(Cl)s2)c(C)c1,-2%,146*,-1%,4%,36*,12%
SMILES,RE007 growth inh,Shiga toxin inh,LmPK inhibitor,Tb PYK inh,Cycloheximide cs,Giardia FBPA inh
Cc1cccc(C(=O)Nc2nnc(S(=O)(=O)N3CCOCC3)s2)c1,-2%,23,0%,-7%,9,u
CC(OC(=O)c1cccc(S(=O)(=O)N2CCCC2)c1)C(=O)c1ccccc1 (stereo not given),-4%,-25,-7%,-1%,-3,x
COc1cccc(NC(=O)c2cccn(Cc3ccccc3C)c2=O)c1,x,x,x,-1%,x,x
COc1cc(CNCc2ccco2)ccc1OCc1ccccc1,-6%,61*,-4%,3%,33*,-10%
O=C(N/N=C/c1ccccc1C(F)(F)F)c1ccc(O)cc1,13%,69*,2%,5%,26*,-9%
Cc1ccc(/C=C/C(=O)N2CCc3ccccc3C2)cc1,7%,12,1%,-16%,11*,-11%
Cc1ccc(Cn2c(CNS(=O)(=O)c3ccc(Cl)s3)nc3cccnc32)cc1,x,x,x,-2%,x,x

# High-throughput results as filed in PubChem BioAssay.
